Structures are written as SMILES.

In this assay the test system is E18 rat cortical neuron-glia co-culture. Briefly: fiber score / MBP score (myelination specific beyond OL differentiation) (ratio); higher = more myelination-specific MBP alignment. The settings on record: 1 µM; treatment time: 8 days (DIV5-DIV13). A digest of the protocol: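 Fiber score divided by MBP score is the read-out; fiber score is continuous MBP fiber length per Olig2+ nucleus, and MBP score is thresholded MBP area × intensity per Olig2+ nucleus. Primary E18 rat cortical co-cultures were dissociated with papain and seeded at 20,000 cells/well on poly-d-lysine/laminin 96-well plates. Library compounds at 1 or 5 µM were given in myelination medium from DIV5 to DIV13, after which cells were fixed in 4 % paraformaldehyde, immunostained for MBP and Olig2 with DAPI, and imaged in four 10X fields per well in duplicate wells.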
Consider `NS(=O)(=O)c1cc(C2(O)NC(=O)c3ccccc32)ccc1Cl` (centres undefined) [Chlorthalidone], for which the “fiber score / MBP score” value was found to be 1.29. As to `Nc1cc(N2CCCCC2)nc(N)[n+]1[O-]` [Minoxidil], the “fiber score / MBP score” value is 0.696. With `COc1ccc2[nH]c([S@@+]([O-])Cc3ncc(C)c(OC)c3C)nc2c1` [Esomeprazole] the figure was 0.799; with `Cn1c(NCCN(CCO)CCCc2ccc([N+](=O)[O-])cc2)cc(=O)n(C)c1=O` [Nifekalant], 0.616. As to `CCCOc1ccc(C(=O)OCCN(CC)CC)cc1N` [Proxymetacaine], the “fiber score / MBP score” value was 1.15. Then `COCCCOc1ccnc(C[S+]([O-])c2nc3ccccc3[nH]2)c1C` (centres undefined) [Rabeprazole], with 0.82; and `OC(CCN1CCCCC1)(c1ccccc1)C1CCCCC1` (centres undefined) [Trihexyphenidyl], with 0.616; and `CCN(CC)CCNC(=O)c1cc(Cl)c(N)cc1OC` [Metoclopramide], with 0.848. As to `COc1cc(N)c(Cl)cc1C(=O)NC1CCN(CCCOc2ccc(F)cc2)CC1OC` (centres undefined) [Cisapride], the “fiber score / MBP score” value is 0.935.

For the compound `CC1(C)O[C@@H]2[C@@H](CO[C@@]3(COS(N)(=O)=O)OC(C)(C)O[C@@H]23)O1` [Topiramate], the “fiber score / MBP score” value is 0.669. With `CC(C)Cc1ccc(C(C)C(=O)O)cc1` (centres undefined) [Ibuprofen] the figure was 0.67. Then `COC(=O)[C@H](c1ccccc1Cl)N1CCc2sccc2C1` [Clopidogrel], with 0.707; and `COC1=CC(=O)C[C@@H](C)[C@]12Oc1c(Cl)c(OC)cc(OC)c1C2=O` [Griseofulvin], with 0.759. For `O=C(O)c1cc(/N=N/c2ccc(S(=O)(=O)Nc3ccccn3)cc2)ccc1O` [Sulfasalazine], the “fiber score / MBP score” value was 0.823.

These data come from the supplement of paper PMC4840960.
